Experimental data from PubChem BioAssay (EPA / NIEHS).
The source made the active and inactive calls. Rule for the calls: active = hit-call score of the fitted dose curve at least 0.9, where 1 is the maximum; inactive = score below 0.9.

What was measured:
[1] = APR_HepG2_P-H2AX_72hr: Apredica 72-hour HepG2 Assay for H2AX Phosphorylation (AID 2282916); conditions: imaging, actives raise or lower the signal;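 note: phospho-histone H2A.x immunostain intensity per cell marking DNA damage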
In short: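 Phospho-H2A.x imaging endpoint in HepG2 after 72 hr compound exposure (0.39–200 uM, duplicate wells). Activity derived by bidirectional curve fitting with DMSO as baseline.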

[2] = APR_HepG2_MitoMembPot_72hr: Apredica 72-hour HepG2 Assay for Mitochondrial Membrane Potential (AID 2282917); conditions: imaging, actives raise or lower the signal
In short: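 HepG2 cells dosed 72 hr with compound at 0.39–200 uM in duplicate, 0.5% v/v DMSO final. Mitochondria stained with 250 nM MitoTracker Red CMXRos for 30 min before formaldehyde fixation, imaged by high-content fluorescence; bidirectional fit versus DMSO.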

[3] = APR_HepG2_MitoticArrest_72hr: Apredica 72-hour HepG2 Assay for Mitotic Arrest (AID 2282918); conditions: high-content imaging, actives raise or lower the signal
In short: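 HepG2, 72 hr exposure, 0.39–200 uM in duplicate, 0.5% v/v DMSO final. Formaldehyde-fixed, Triton-permeabilized, anti-phospho-histone H3/FITC plus Hoechst. ArrayScan imaging at 20x; curves fit bidirectionally against DMSO baseline.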

[4] = APR_HepG2_P-H2AX_24hr: Apredica 24-hour HepG2 Assay for H2AX Phosphorylation (AID 2282920); conditions: high-content imaging, actives raise or lower the signal
In short: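 HCS fluorescence imaging of phospho-H2A.x immunostain (with Hoechst 33342 nuclear counterstain) in HepG2 after 24 hr compound exposure; 10 concentrations, 0.39–200 uM, duplicate wells, 0.5% v/v DMSO. Gain or loss of signal fitted relative to DMSO baseline.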

[5] = APR_HepG2_StressKinase_24hr: Apredica 24-hour HepG2 Assay for Stress Kinase (AID 2282922); conditions: HepG2 stress kinase (phospho-c-Jun) imaging, actives raise or lower the signal
In short: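 Read-out: phospho-c-Jun immunofluorescence (Cy3 secondary) quantified by high-content imaging at 20x, nuclei defined by Hoechst 33342. Human HepG2 liver cells dosed 24 hr, 0.39–200 uM, DMSO 0.5% v/v; gain or loss of signal fitted relative to DMSO.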

[6] = APR_HepG2_p53Act_72hr: Apredica 72-hour HepG2 Assay for p53 Activation (AID 2282923); conditions: high-content imaging, actives raise or lower the signal;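 note: average cellular p53 protein immunofluorescence intensity in HepG2 cells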
In short: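 Fixed-cell p53 staining (sheep primary, Cy5 secondary) measured by fluorescence imaging following 72 hr treatment at 0.39–200 uM in 0.5% DMSO; DMSO served as negative control and baseline.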

[7] = biological target: CCAAT/enhancer-binding protein beta (Homo sapiens) (UniProt P17676); test: ATG_C_EBP_CIS: Attagene CIS-FACTORIAL HepG2 Assay for human CCAAT/Enhancer Binding Protein (C/EBP) beta (AID 2282927); conditions: HepG2 Attagene cis-factorial transcription factor reporter; actives raise or lower the signal
CCAAT/enhancer-binding protein beta (Homo sapiens), sequence (P17676 whole entry, looked up): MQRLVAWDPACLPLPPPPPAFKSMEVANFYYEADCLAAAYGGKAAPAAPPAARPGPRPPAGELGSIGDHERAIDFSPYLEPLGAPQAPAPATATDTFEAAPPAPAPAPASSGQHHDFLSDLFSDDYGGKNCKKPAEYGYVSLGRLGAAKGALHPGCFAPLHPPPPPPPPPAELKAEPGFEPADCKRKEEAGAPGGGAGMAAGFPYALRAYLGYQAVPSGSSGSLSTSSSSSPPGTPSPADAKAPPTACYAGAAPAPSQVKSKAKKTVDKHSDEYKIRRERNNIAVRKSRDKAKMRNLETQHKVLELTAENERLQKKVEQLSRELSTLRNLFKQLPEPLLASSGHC
In short: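 HepG2 transiently transfected with multiplexed reporter units under cis-regulatory promoters reporting endogenous C/EBPb activity. After 24 h exposure, reporter mRNA assayed by RT-PCR, fluorescent labelling, HpaI digestion and capillary electrophoresis; bidirectional fitting versus DMSO.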

[8] = ATG_DR4_LXR_CIS: Attagene CIS-FACTORIAL HepG2 Assay for human Liver X Receptor (LXR), DR4 submotif (AID 2282929); conditions: HepG2 Attagene DR4 cis-reporter, mRNA transcription; AC50: actives raise or lower the signal unless noted; outcome: actives raise or lower the signal unless noted
In short: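 DR4 cis-reporter in HepG2, 24 h exposure. Detection: RT-PCR, 6-FAM labelling, CE fragment analysis. Endpoint fitted bidirectionally, DMSO = baseline.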

[9] = biological target: Aryl hydrocarbon receptor (Homo sapiens) (UniProt P35869); test: ATG_Ahr_CIS: Attagene CIS-FACTORIAL HepG2 Assay for human Aryl Hydrocarbon Receptor (Ahr) (AID 2282930); conditions: HepG2 AhR cis-factorial reporter transcription; actives raise or lower the signal
Aryl hydrocarbon receptor (Homo sapiens), sequence (P35869 whole entry, looked up): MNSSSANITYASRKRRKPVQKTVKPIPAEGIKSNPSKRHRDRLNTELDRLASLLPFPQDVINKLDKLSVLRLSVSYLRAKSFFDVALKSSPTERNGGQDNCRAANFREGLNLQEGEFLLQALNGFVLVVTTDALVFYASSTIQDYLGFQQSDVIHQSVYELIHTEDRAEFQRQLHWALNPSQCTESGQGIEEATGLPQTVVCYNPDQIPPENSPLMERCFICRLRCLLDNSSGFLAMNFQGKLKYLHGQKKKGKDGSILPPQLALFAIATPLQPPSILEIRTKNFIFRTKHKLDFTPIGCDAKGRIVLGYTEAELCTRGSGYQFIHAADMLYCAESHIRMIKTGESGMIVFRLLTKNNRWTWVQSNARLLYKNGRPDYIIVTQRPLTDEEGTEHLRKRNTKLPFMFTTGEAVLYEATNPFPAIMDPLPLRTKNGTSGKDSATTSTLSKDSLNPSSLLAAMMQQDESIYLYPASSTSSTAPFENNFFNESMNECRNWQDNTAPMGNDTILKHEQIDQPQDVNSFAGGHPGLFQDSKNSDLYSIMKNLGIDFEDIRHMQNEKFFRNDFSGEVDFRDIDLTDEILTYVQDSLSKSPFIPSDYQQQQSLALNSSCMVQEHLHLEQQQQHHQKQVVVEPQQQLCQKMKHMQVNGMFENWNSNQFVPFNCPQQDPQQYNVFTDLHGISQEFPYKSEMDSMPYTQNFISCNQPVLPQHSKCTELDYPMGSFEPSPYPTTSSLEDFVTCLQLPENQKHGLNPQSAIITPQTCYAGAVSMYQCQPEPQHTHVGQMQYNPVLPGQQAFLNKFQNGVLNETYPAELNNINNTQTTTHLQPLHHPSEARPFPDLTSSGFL
In short: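 HepG2 cells transiently transfected with cis-element-driven multiplexed reporter units; endogenous AhR activity read as reporter mRNA 24 h after dosing, via RT-PCR, 6-FAM labelling, HpaI digestion and capillary electrophoresis. Bidirectional fit relative to DMSO.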

[10] = ATG_AP_2_CIS: Attagene CIS-FACTORIAL HepG2 Assay for human Activator Protein 2 (AP-2) (AID 2282932); conditions: HepG2 AP-2 cis-reporter, Attagene transcription factor profiling; AC50: actives raise or lower the signal unless noted; outcome: actives raise or lower the signal unless noted
In short: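 Read-out: fluorescent reporter mRNA via RT-PCR and capillary electrophoresis, 24 h post-dose in transiently transfected HepG2. Endogenous factors drive cis-promoter reporters; gain or loss of signal fitted bidirectionally against DMSO.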

[11] = ATG_BRE_CIS: Attagene CIS-FACTORIAL HepG2 Assay for human Bone Morphogenetic Protein (BMP) Response Element (BRE) (AID 2282933); conditions: HepG2 BMP response element reporter, Attagene transcription factor profiling; actives raise or lower the signal
In short: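 Transient MRTU transfection of human HepG2 liver cells; 24 h compound treatment; total RNA isolated, reverse-transcribed, PCR-amplified, 6-FAM labelled, HpaI-cut, capillary electrophoresis. DMSO = negative control/baseline, bidirectional fit.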

[12] = biological target: Retinoic acid receptor alpha (Homo sapiens) (UniProt P10276); test: ATG_DR5_RAR_CIS: Attagene CIS-FACTORIAL HepG2 Assay for human Retinoic Acid Receptor Alpha (RARE), DR5 submotif (AID 2282934); conditions: HepG2 Attagene cis-factorial RARE DR5 reporter, mRNA; actives raise or lower the signal
Retinoic acid receptor alpha (Homo sapiens), sequence (P10276 whole entry, looked up): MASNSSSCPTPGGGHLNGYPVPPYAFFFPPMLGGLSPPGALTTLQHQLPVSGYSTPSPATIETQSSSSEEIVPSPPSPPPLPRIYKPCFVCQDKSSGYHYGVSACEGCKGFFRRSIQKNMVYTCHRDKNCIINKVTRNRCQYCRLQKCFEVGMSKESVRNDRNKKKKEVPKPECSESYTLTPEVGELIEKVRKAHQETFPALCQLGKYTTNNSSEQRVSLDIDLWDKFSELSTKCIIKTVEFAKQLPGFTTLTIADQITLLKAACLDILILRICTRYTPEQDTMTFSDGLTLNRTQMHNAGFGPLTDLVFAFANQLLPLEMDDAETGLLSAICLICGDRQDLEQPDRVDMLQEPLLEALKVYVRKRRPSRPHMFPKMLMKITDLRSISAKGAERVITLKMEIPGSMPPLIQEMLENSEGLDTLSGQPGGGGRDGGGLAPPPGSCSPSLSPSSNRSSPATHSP
In short: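 HepG2 cells transiently transfected with multiplexed reporter units; DR5 cis-element drives reporter through endogenous transcription factors. After 24 h dosing, reporter mRNA quantified by RT-PCR, fluorescent labeling, HpaI digestion and capillary electrophoresis; bidirectional fitting versus DMSO.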

[13] = biological target: Transcription factor E2F1 (Homo sapiens) (UniProt Q01094); test: ATG_E2F_CIS: Attagene CIS-FACTORIAL HepG2 Assay for human E2F Transcription Factor 1 (AID 2282935); conditions: HepG2 Attagene cis-reporter, E2F reporter RNA transcripts; actives raise or lower the signal
Transcription factor E2F1 (Homo sapiens), sequence (Q01094 whole entry, looked up): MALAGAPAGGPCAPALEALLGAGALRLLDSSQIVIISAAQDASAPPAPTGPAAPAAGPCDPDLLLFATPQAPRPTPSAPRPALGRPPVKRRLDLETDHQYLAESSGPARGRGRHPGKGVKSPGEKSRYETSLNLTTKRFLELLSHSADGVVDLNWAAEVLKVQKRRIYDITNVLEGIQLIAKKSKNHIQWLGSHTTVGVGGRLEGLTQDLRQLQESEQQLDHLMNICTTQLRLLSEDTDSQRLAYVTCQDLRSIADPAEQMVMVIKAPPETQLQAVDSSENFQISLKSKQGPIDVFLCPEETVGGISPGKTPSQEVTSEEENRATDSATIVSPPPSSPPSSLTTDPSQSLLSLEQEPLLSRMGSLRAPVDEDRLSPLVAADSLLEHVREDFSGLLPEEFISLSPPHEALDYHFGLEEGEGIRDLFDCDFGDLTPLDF
In short: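 Transient MRTU transfection of HepG2; 24 h compound exposure; RNA → oligo(dT) RT → PCR → FAM label → HpaI cut → CE fluorescence. Gain/loss of signal fit against DMSO.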

[14] = ATG_E_Box_CIS: Attagene CIS-FACTORIAL HepG2 Assay for human Enhancer Box (E-box) (AID 2282936); conditions: HepG2 E-box cis-reporter transcription, actives raise or lower the signal
In short: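 Transiently transfected HepG2, endogenous TF-driven reporters, 24 h dosing. Readout: RT-PCR plus capillary electrophoresis of fluorescent reporter fragments. Gain or loss of signal fitted bidirectionally against DMSO baseline.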

[15] = ATG_M_61_CIS: Attagene CIS-FACTORIAL HepG2 Assay for M61 Transcription Factor (Internal Marker) (AID 2282937); conditions: HepG2 Attagene CIS-FACTORIAL M61 internal marker reporter; actives raise or lower the signal
In short: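 Background-control endpoint: HepG2 cells with cis-regulated reporter constructs, 24 h exposure, reporter mRNA detected via fluorescent primer extension and capillary electrophoresis; values from bidirectional fitting with DMSO baseline.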

[16] = ATG_CRE_CIS: Attagene CIS-FACTORIAL HepG2 Assay for human cAMP Responsive Element (CRE) binding protein 3 (AID 2282926); conditions: HepG2 CRE cis-reporter, Attagene multiplexed mRNA; actives raise or lower the signal
In short: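 Readout: fluorescently labelled reporter transcripts resolved by capillary electrophoresis after RT-PCR, taken 24 h post-dosing in transfected HepG2. Endogenous transcription factor activity drives each cis-element reporter; gain or loss of signal fitted relative to DMSO control.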

[17] = ATG_CMV_CIS: Attagene CIS-FACTORIAL HepG2 Assay for human CMV (Internal Marker) (AID 2282928); conditions: HepG2 CMV promoter reporter, transcription factor profiling; actives raise or lower the signal;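 note: endpoint acts as a background internal control marker rather than a target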
In short: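 24 h chemical treatment, HepG2 with transient multi-reporter transfection; RNA → oligo(dT) RT → PCR → 6-FAM extension → HpaI digest → CE fluorescence. Bidirectional fit, DMSO negative control.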

[18] = ATG_AP_1_CIS: Attagene CIS-FACTORIAL HepG2 Assay for human Activator Protein 1 (AP-1) (AID 2282931); conditions: HepG2 Attagene cis-factorial AP-1 reporter mRNA; actives raise or lower the signal
In short: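 Cis-regulated reporter units transiently expressed in HepG2 report endogenous transcription-factor activity. Signal: reporter mRNA at 24 h, via RT-PCR and fluorescent capillary electrophoresis. Endpoint derived by bidirectional fitting, DMSO as negative control.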

[19] = APR_HepG2_MicrotubuleCSK_72hr: Apredica 72-hour HepG2 Assay for Microtubule CSK Stabilty (AID 2282919); conditions: HepG2 microtubule cytoskeleton, high-content imaging, actives raise or lower the signal
In short: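 HepG2, 72 hr cmpd exposure, 0.39–200 uM (10 pts, duplicate), 0.5% DMSO. 3.7% formaldehyde fix, 0.5% Triton perm, anti-alpha-tubulin/Cy5 plus Hoechst. HCS fluorescence intensity; bidirectional fit vs DMSO baseline; taxol as positive control.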

[20] = APR_HepG2_NuclearSize_72hr: Apredica 72-hour HepG2 Assay for Nuclear Size (AID 2282925); conditions: high-content imaging, actives raise or lower the signal
In short: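 Read-out: nuclear diameter from Hoechst 33342 images (ArrayScan, 20x, six fields/well), via cell-cycle image analysis. HepG2 were dosed 0.39–200 uM for 72 hr in 0.5% DMSO. Bidirectional fit relative to DMSO.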

Measured: AC50

CS(=O)(=O)c1ccc([C@@H](CC2CCCC2)C(=O)Nc2cnccn2)cc1Cl
active: [8] 29.1 µM | [9] 68.4 µM | [11] 127 µM
not listed: [16] | [17] | [18] | [19] | [20]
inactive: all other assays above

C=COC(=O)C(C)(C)CCCCCC
active: [17] 159 µM
not listed: [1] | [2] | [3] | [4] | [5] | [6] | [19] | [20]
inactive: all other assays above

CCCCCCCCC1CCC(=O)O1 (centres undefined)
not listed: [1] | [2] | [3] | [4] | [5] | [6] | [19] | [20]
inactive: all other assays above

CN(Cc1cnc2nc(N)nc(N)c2n1)c1ccc(C(=O)N[C@@H](CCC(=O)O)C(=O)O)cc1
active: [1] 0.0391 µM | [2] 19.8 µM
not listed: [6] | [9] | [10] | [17] | [18]
inactive: all other assays above
